The panel holds about 83,000 compounds, 20% with a hit somewhere; the sample as a whole holds those more often.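 96-well plates, one dose, 48 hours. Percent growth reported; active if below 10.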 A number with no mark means an inactive call. Active and inactive are the calls of the source.

Common to all, as to assay: NCI-60 one-dose screen, 48 h (100 = growth as untreated, 0 = no growth, -100 = all killed)
What all share (conditions): 10 µM unless noted

In assay [1] the test system is NCI-H23 lung.
Assay [2] concerns NCI-H226 lung.
The subject of assay [3] is NCI-H322M lung.
For assay [4], the system named is HOP-62 NSCLC.
Assay [5] deals with NCI-H460 lung.
In assay [6] the test system is HOP-92 NSCLC.
Assay [7] has as its system NCI-H522 lung.
The test system of assay [8] is A549/ATCC NSCLC.
In assay [9] the test system is 786-0 renal.
The test system of assay [10] is COLO 205 colon.
The test system of assay [11] is DU-145 prostate.
Assay [12] deals with K-562 leukemia.
Assay [13] has as its system MALME-3M melanoma.
Assay [14] relates to MDA-MB-231 breast.
In assay [15] the test system is RXF 393 renal.
For assay [16], the system named is SF-268 CNS.
Assay [17] relates to SF-295 CNS.
Assay [18] concerns SF-539 CNS.
Assay [19] concerns UACC-257 melanoma.
Assay [20] has as its system M14 melanoma.

As to `COc1cc(NC(=O)c2cc(O)c(C/C=C(\C)CCC=C(C)C)c(O)c2)cc2c1O[C@]1(C)CC[C@@H](O)C(C)(C)[C@H]1C2`, the growth in [1] was 25.1%; in assay [2] it was 38%; in assay [3], 41.5%; in assay [4], 12.1%; in [5], 11.4%; in assay [6], -9.24% (active). Further, the growth in assay [7] was 12.8%; in [8] it was 14.5%; in [9], -19% (active); in [10], -22.3% (active); in assay [11], 20.3%; in [12] it was 0.252% (active). Moreover, the growth was -18.5% (active) in assay [13]; -33.7% (active) in assay [14]; -38.7% (active) in assay [15]; 15.7% in assay [16]; -8.51% (active) in assay [17]; -51.2% (active) in assay [18]. The growth in [19] is 34.4%; in assay [20] it was -15.4% (active).
Regarding `O=c1c2ccccc2n(CC(O)CN2CCCC2)c2c(Br)cccc12` (stereo not given), the growth is 131% in assay [1]; 122% in [2]; 110% in [3]; 100% in assay [4]; 106% in [5]; 90.2% in assay [6]. The growth in [7] is 101%; in assay [8], 87%; in assay [9] it was 98.8%; in assay [10], 82.4%; in assay [11] it was 105%; in assay [12], 92.9%. Also, the growth in assay [13] was 125%; in assay [14] it was 129%; in assay [15] it was 98.9%; in assay [16], 94.8%; in [17], 106%; in [18], 94.9%. Also, the growth in [19] is 98.6%; in assay [20], 98.7%.
As to `CCCCC1=c2c([nH]c3ccc(OC)cc23)=NC2C=CC=NC12` (stereo not given), the growth is 81.4% in [1]; 89.3% in assay [2]; 86.1% in assay [3]; 90.8% in assay [4]; 80.7% in assay [5]; 103% in assay [6]. Further, the growth was 83.8% in assay [7]; 103% in assay [8]; 110% in [9]; 106% in [10]; 98.8% in assay [11]; 72.1% in [12]. Moreover, the growth in [13] is 108%; in assay [14], 79.9%; in assay [15] it was 92.8%; in assay [16] it was 93.1%; in [17], 106%; in assay [18], 93.7%. Further, the growth in assay [19] is 126%; in assay [20], 101%.
Take `CN1CCN(S(=O)(=O)O[C@@H]2C(=O)N(c3cc4c5ccccc5ccc4c4ccccc34)[C@H]2c2ccc(F)cn2)CC1`: the growth was 90.6% in assay [1]; 91.2% in assay [2]; 87.4% in assay [3]; 86.6% in assay [4]; 98% in [5]; 65.3% in assay [6]. In addition, the growth in assay [7] was 70.3%; in assay [8] it was 83.4%; in [9], 79.8%; in assay [10], 96.7%; in [11] it was 94.4%; in [12], 74.7%. The growth in assay [13] is 115%; in [14] it was 38.8%; in assay [15], 77.6%; in [16] it was 79.7%; in assay [17], 96.5%; in assay [18], 104%. Also, the growth was 88.1% in assay [19] and 90.9% in [20].
`COc1cc(NC(=O)Nc2cnc(Nc3ccc(N4CCOCC4)cc3)nc2Oc2ccc(F)cc2)cc(OC)c1`: the growth in assay [1] is 81.2%; in assay [2], 88%; in assay [3], 97.2%; in assay [4], 89.5%; in assay [5], 54.1%; in assay [6], 78.6%. The growth in assay [7] was 92.5%; in assay [8], 55.6%; in [9], 38.8%; in assay [10] it was 111%; in [11], 86.3%; in [12], 72.5%. Moreover, the growth in [13] was 62.7%; in assay [14], 87.6%; in assay [15], 77.8%; in [16], 75.8%; in assay [17], 109%; in [18] it was 89.1%. Also, the growth in assay [19] was 78%; in assay [20] it was 91.7%.
Regarding `CC[C@]12C=CCN3CC[C@@]4(c5cc(NC(=O)CCC(=O)O[C@H]6CC[C@H]7[C@@H]8CC[C@H]9CC(=O)CC[C@]9(C)[C@H]8CC[C@]67C)c(OC)cc5N(C)[C@H]4[C@@](O)(C(=O)OC)[C@@H]1OC(C)=O)[C@@H]32`, the growth is 89.7% in [1]; 70.9% in assay [2]; 99% in assay [3]; 95.6% in assay [4]; 64.5% in [5]; 52.4% in assay [6]. Besides, the growth is 63.6% in [7]; 56.7% in assay [8]; 74.7% in [9]; 69.1% in [10]; 86.8% in assay [11]; 41.7% in [12]. Further, the growth in assay [13] is 77.7%; in [14], 83%; in assay [15], 66.2%; in assay [16], 74.3%; in [17], 68.4%; in assay [18], 74.1%. In addition, the values for the growth in assay [19] and in assay [20] were 94.5% and 67.5%, respectively.
On to `COc1ccc(-c2cc(-c3nnc(SCC(=O)Nc4ccc(/C(C)=N\O)cc4)o3)c3ccccc3n2)cc1`, for which the growth in [1] is 99.5%; in assay [2], 96.3%; in assay [3], 113%; in [4], 99.3%; in [5] it was 105%; in [6], 109%. Also, the growth in [7] is 87%; in [8] it was 100%; in assay [9] it was 95.5%; in assay [10] it was 118%; in assay [11] it was 109%; in assay [12] it was 96.5%. Also, the growth in assay [13] was 97.8%; in assay [14], 114%; in assay [15], 106%; in assay [16], 101%; in assay [17], 105%; in assay [18], 111%. In addition, the results for the growth in [19] and in assay [20] were 101% and 115%, respectively.
Regarding `C/C(=C\c1cnc(C)s1)[C@@H]1C[C@@H]2O[C@@H]2CCC[C@H](C)[C@H](O)[C@@H](C)C(=O)C(C)(C)[C@@H](O)CC(=O)O1`, the growth in [1] was 31.7%; in [2] it was 85.3%; in assay [3], 25.7%; in assay [4] it was 26.5%; in [5], 14.9%; in assay [6], 52.6%. For the same compound, the growth was -2.17% (active) in assay [7]; 42.3% in [8]; 43.6% in assay [9]; -8.64% (active) in assay [10]; 2.1% (active) in [11]; 11.8% in assay [12]. The growth in assay [13] is 54.6%; in assay [14], 41.3%; in [15], 18.1%; in assay [16] it was 51.7%; in assay [17], 7.05% (active); in assay [18], 7.63% (active). The growth in assay [19] was 76.1%; in [20] it was 22.1%.
With `CCN(CC)CC#CCOC(=O)[C@]1(C)CCC[C@]2(C)[C@H]3C[C@H]4C(C(C)C)=C[C@]3(CC[C@H]21)[C@@H]1C(=O)CCC(=O)[C@@H]14`, the growth in assay [1] is 57.3%; in assay [2] it was 76.2%; in assay [3], 87.7%; in assay [4], 79.2%; in assay [5], 59.2%; in [6], 57%. The growth in [7] was 29.5%; in [8] it was 48.1%; in [9] it was 54.1%; in assay [10], 36.2%; in [11] it was 71%; in assay [12], 18.6%. Besides, the growth in assay [13] is 45.3%; in assay [14], 69%; in [15] it was 15.3%; in [16] it was 68.9%; in [17], 59.6%; in assay [18] it was 66.8%. Besides, the values for the growth in assay [19] and in assay [20] were 56.9% and 51.4%, respectively.
On to `Cc1ccc(CS/C(=C\c2ccc([N+](=O)[O-])cc2)C(=O)c2ccc(F)cc2)cc1`, for which the growth in [1] is 57.2%; in assay [2] it was 67%; in assay [3], 103%; in [4], 83.4%; in assay [5], 82.3%; in [6], 96.2%. The growth in [7] was -5.69% (active); in assay [8], 85%; in assay [9] it was 76.9%; in assay [10], 54.2%; in assay [11], 91.2%; in [12] it was -0.821% (active). The growth in assay [13] is 83.7%; in assay [14] it was 60.5%; in assay [15], 100%; in assay [16], 74.6%; in assay [17] it was 79.2%; in assay [18], 98.1%. The results for the growth in [19] and in assay [20] were 93.3% and 40.8%, respectively.
As to `C[C@@H]1C(=O)[C@@H]2C[C@@H](O)[C@@H](O)C[C@]2(C)[C@H]2CC[C@@]3(C)C(=C12)CC[C@@H]3[C@@](C)(O)[C@H](O)CCC(C)(C)O`, the growth in [1] was 103%; in [2], 99.5%; in [3] it was 95.2%; in assay [4] it was 91%; in [5], 105%; in [6] it was 97.5%. Besides, the growth is 89% in [7]; 92.8% in assay [8]; 100% in assay [9]; 117% in [10]; 99.2% in assay [11]; 94.9% in [12]. The growth in assay [13] is 103%; in [14] it was 107%; in [15] it was 116%; in assay [16], 98.2%; in assay [17] it was 108%; in [18], 103%. For the same compound, the growth is -10.5% (active) in assay [19] and 105% in assay [20].
For the compound `CN(C)[C@@H]1C(=O)C(C(N)=O)=C(O)[C@@]2(O)C(=O)C3=C(O)c4c(O)cc(CN5CCc6ccccc6C5)c(Cl)c4C[C@H]3C[C@@H]12`, the growth in assay [1] was -73.8% (active); in [2] it was -70.8% (active); in assay [3] it was -87.2% (active); in [4] it was -85.4% (active); in assay [5] it was -68.7% (active); in [6], -82.8% (active). Moreover, the growth in [7] was -79.3% (active); in [8], -85.4% (active); in assay [9], -83.8% (active); in [10], -78.3% (active); in assay [11], -92.2% (active); in [12], -73.6% (active). In addition, the growth in assay [13] is -52.5% (active); in assay [14], -74.4% (active); in assay [15] it was -82.2% (active); in assay [16] it was -74.9% (active); in [17] it was -88.9% (active); in assay [18], -84.6% (active). Further, the growth in assay [19] was -62% (active); in assay [20], -71.2% (active).
On to `C#Cc1ccccc1NC(=O)c1sc2nc3c(cc2c1N)CCCCCC3`, for which the growth in [1] was 53.5%; in [2], 83.4%; in assay [3], 82.7%; in assay [4], 76.8%; in assay [5] it was 33.4%; in [6] it was 67.6%. For the same compound, the growth was 72.1% in [7]; 51.4% in assay [8]; 17% in [9]; 47.4% in assay [10]; 50% in [11]; 74.5% in [12]. The growth in assay [13] is 8.8% (active); in [14], 5.3% (active); in assay [15] it was 92.9%; in [16], 48.5%; in assay [17] it was 75.7%; in assay [18], 62.2%. Also, the values for the growth in assay [19] and in assay [20] were 96% and 56.5%, respectively.

These data come from PubChem BioAssay (NCI).
